In PubChem BioAssay (EPA / NIEHS):
Inconclusive results are not listed. Active and inactive are the calls of the source. Rule for the calls, unless noted: active = hit-call score of the fitted dose curve at least 0.9, where 1 is the maximum; inactive = score below 0.9.

How the values were obtained:
[1] = ATG_CRE_CIS: Attagene CIS-FACTORIAL HepG2 Assay for human cAMP Responsive Element (CRE) binding protein 3 (AID 2282926); settings: HepG2 CRE cis-reporter, Attagene multiplexed mRNA; actives raise or lower the signal
Procedure, shortened: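 Induced reporter mRNA from a CRE cis element, measured in HepG2 among many multiplexed units at 24 h. Detection used RT-PCR plus capillary electrophoresis of fluorescent fragments; DMSO served as negative control.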

[2] = ATG_DR4_LXR_CIS: Attagene CIS-FACTORIAL HepG2 Assay for human Liver X Receptor (LXR), DR4 submotif (AID 2282929); settings: HepG2 Attagene DR4 cis-reporter, mRNA transcription; actives raise or lower the signal
Procedure, shortened: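 Cells were transfected with multiple reporter transcription units, exposed to chemicals for 24 hours, then lysed for RNA. Reporter mRNA induction was measured by RT-PCR with capillary electrophoresis detection and fitted in both directions relative to DMSO.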

[3] = molecular target: Transcription factor E2F1 (Homo sapiens) (UniProt Q01094); assay: ATG_E2F_CIS: Attagene CIS-FACTORIAL HepG2 Assay for human E2F Transcription Factor 1 (AID 2282935); settings: HepG2 Attagene cis-reporter, E2F reporter RNA transcripts; actives raise or lower the signal
Sequence of Transcription factor E2F1 (Homo sapiens) (Q01094 whole entry, looked up): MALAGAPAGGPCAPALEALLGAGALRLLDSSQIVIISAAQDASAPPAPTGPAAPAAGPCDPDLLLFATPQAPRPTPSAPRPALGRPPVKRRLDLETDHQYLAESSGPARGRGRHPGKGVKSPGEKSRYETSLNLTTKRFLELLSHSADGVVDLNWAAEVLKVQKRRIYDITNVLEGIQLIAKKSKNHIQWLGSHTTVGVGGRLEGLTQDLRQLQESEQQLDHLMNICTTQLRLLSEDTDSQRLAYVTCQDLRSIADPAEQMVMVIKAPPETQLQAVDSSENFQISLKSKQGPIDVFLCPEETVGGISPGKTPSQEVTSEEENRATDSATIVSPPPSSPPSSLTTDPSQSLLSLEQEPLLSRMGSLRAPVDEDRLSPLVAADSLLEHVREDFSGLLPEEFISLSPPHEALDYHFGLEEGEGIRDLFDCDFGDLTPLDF
Procedure, shortened: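 Liver-derived HepG2 cells expressing transfected promoter-driven reporter units received test chemical for 24 hours. Signal gains or losses were fitted bidirectionally against DMSO.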

[4] = ATG_GRE_CIS: Attagene CIS-FACTORIAL HepG2 Assay for human Glucocorticoid Response Elements (GRE) (AID 2282947); settings: HepG2 GRE cis-reporter, Attagene multiplex mRNA; actives raise or lower the signal
Procedure, shortened: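 Fluorescence intensity of reporter-specific cDNA fragments, separated by capillary electrophoresis, provides the signal. Constructs carry cis-regulating promoters in transiently transfected HepG2 liver cells; 24 h incubation; fitting is bidirectional against DMSO.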

[5] = molecular target: Hypoxia-inducible factor 1-alpha (Homo sapiens) (UniProt Q16665); assay: ATG_HIF1a_CIS: Attagene CIS-FACTORIAL HepG2 Assay for human Hypoxia Inducible Factor 1 (HIF1A) (AID 2282951); settings: HepG2 Attagene cis-factorial HIF1a reporter transcription; actives raise or lower the signal
Sequence of Hypoxia-inducible factor 1-alpha (Homo sapiens) (Q16665 whole entry, looked up): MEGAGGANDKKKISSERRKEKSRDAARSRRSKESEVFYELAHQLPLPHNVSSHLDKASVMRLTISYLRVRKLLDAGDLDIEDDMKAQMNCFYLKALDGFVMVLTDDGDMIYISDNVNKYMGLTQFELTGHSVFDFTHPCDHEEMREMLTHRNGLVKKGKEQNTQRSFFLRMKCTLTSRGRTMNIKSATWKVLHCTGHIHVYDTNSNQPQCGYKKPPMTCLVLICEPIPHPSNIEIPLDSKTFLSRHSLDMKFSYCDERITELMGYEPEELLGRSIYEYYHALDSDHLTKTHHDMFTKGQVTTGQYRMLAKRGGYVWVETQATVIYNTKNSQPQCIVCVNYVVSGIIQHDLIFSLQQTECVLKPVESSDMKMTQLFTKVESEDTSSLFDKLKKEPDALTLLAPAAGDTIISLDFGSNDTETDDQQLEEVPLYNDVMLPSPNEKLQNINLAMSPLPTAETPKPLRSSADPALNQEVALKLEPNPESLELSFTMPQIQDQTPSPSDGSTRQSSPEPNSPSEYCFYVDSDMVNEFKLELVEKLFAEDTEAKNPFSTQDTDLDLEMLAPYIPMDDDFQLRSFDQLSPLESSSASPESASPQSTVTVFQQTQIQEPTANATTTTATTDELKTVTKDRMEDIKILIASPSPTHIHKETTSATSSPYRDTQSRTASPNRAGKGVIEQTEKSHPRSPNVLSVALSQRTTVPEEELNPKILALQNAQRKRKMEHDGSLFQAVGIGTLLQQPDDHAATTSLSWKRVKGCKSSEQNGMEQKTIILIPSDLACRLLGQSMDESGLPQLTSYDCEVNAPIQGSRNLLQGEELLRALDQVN
Procedure, shortened: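 Measures endogenous transcription-factor activity through cis-regulated reporter mRNA in HepG2. Cells dosed 24 h; transcripts quantified by RT-PCR with 6-FAM-labelled products separated by capillary electrophoresis; DMSO serves as negative control.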

[6] = molecular target: Hepatocyte nuclear factor 6 (Homo sapiens) (UniProt Q9UBC0); assay: ATG_HNF6_CIS: Attagene CIS-FACTORIAL HepG2 Assay for human Hepatocyte Nuclear Factor 6 (HNF6) (AID 2282952); settings: HepG2 Attagene cis-factorial HNF6 reporter transcription; actives raise or lower the signal
Sequence of Hepatocyte nuclear factor 6 (Homo sapiens) (Q9UBC0 whole entry, looked up, the tested form may be a part): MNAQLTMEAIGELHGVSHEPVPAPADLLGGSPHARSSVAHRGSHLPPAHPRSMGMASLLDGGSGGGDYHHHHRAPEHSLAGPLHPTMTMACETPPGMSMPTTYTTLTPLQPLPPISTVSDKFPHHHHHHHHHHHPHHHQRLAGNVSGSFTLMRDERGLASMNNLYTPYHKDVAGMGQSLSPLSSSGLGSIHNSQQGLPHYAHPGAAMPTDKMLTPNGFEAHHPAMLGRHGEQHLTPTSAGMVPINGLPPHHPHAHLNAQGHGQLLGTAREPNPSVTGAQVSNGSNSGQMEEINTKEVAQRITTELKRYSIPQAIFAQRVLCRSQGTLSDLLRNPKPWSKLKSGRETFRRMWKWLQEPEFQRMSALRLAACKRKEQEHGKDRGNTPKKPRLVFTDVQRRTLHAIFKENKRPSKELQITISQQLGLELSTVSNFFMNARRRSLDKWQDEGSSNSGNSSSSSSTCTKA
Procedure, shortened: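 First, HepG2 cells were transfected with the multiplexed cis reporter library and dosed with chemical for 24 h. Next, RNA was reverse-transcribed, PCR-amplified and fluorescently labelled. Finally, HpaI-digested fragments were read by capillary electrophoresis.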

[7] = molecular target: Heat shock factor protein 1 (Homo sapiens) (UniProt Q00613); assay: ATG_HSE_CIS: Attagene CIS-FACTORIAL HepG2 Assay for human Heat Shock Transcription Factor 1 (HSE) (AID 2282953); settings: HepG2 HSE cis-reporter, Attagene RNA transcription; actives raise or lower the signal
Sequence of Heat shock factor protein 1 (Homo sapiens) (Q00613 whole entry, looked up, the tested form may be a part): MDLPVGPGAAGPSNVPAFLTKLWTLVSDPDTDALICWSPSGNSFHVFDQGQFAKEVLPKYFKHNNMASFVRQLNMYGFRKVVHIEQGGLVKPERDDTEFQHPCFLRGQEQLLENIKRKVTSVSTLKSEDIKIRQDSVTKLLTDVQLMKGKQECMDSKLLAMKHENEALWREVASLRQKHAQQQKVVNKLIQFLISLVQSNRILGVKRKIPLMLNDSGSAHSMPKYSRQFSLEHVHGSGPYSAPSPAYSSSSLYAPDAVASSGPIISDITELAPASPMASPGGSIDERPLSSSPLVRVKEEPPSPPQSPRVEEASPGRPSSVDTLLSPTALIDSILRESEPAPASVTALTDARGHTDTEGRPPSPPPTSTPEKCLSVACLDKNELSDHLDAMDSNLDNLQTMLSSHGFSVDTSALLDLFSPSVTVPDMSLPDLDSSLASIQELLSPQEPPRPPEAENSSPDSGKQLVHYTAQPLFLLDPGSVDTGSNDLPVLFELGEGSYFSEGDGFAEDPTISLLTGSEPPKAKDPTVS
Procedure, shortened: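 Endogenous transcription factor activity captured via cis-promoter reporter units transfected into HepG2; treatment lasted 24 h. Fluorescence intensity of reporter fragments analysed with bidirectional curve fitting, DMSO baseline.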

[8] = ATG_TA_CIS: Attagene CIS-FACTORIAL HepG2 Assay for human TA Basal Promoter (AID 2282964); settings: HepG2 Attagene CIS-factorial TA basal promoter reporter; actives raise or lower the signal
Procedure, shortened: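 Fluorescence from labelled RT-PCR reporter fragments, separated by capillary electrophoresis, gives the signal. Cells: HepG2 transiently carrying multiple reporter units, 24 h chemical dosing. Gain or loss relative to DMSO.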

[9] = ATG_TCF_b_cat_CIS: Attagene CIS-FACTORIAL HepG2 Assay for human T-Cell-Factor with beta-catenin (TCF/b-cat) (AID 2282965); settings: HepG2 TCF/beta-catenin cis-reporter transcription, actives raise or lower the signal
Procedure, shortened: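 HepG2 cells transiently transfected with cis-promoter-driven multiplexed reporter units; reporter mRNA measured 24 h after dosing by RT-PCR, FAM labelling, HpaI digestion and capillary electrophoresis. Bidirectional fitting relative to DMSO baseline.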

[10] = molecular target: Transcriptional activator Myb (Homo sapiens) (UniProt P10242); assay: ATG_Myb_CIS: Attagene CIS-FACTORIAL HepG2 Assay for human Myeloblastosis (Myb) Proto-Oncogene Transcription Factor (AID 2282986); settings: HepG2 Attagene CIS-FACTORIAL Myb reporter transcription; actives raise or lower the signal
Sequence of Transcriptional activator Myb (Homo sapiens) (P10242 whole entry, looked up): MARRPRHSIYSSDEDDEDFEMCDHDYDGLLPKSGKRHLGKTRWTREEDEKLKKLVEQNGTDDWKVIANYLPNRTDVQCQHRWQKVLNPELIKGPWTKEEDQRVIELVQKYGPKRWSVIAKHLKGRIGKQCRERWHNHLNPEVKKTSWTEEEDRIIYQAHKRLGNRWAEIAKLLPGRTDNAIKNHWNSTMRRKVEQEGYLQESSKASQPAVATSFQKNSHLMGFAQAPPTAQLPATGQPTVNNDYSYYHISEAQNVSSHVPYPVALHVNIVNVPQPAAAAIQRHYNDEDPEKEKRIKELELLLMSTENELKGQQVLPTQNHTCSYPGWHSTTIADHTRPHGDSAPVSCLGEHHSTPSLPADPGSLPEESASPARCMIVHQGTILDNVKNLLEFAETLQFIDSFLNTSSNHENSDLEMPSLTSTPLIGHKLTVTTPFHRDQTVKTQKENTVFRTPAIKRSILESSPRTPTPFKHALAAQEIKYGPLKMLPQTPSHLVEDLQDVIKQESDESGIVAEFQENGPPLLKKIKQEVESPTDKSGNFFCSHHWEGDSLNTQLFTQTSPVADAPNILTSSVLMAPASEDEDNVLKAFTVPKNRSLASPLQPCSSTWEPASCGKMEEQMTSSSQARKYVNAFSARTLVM
Procedure, shortened: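 Steps: transfect HepG2 with cis-regulated reporter units; dose with chemical for 24 h; isolate RNA, reverse-transcribe, PCR-amplify and FAM-label reporter sequences; digest with HpaI; resolve by capillary electrophoresis. Activity fitted in both directions relative to DMSO.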

[11] = molecular target: Nuclear respiratory factor 1 (Homo sapiens) (UniProt Q16656); assay: ATG_NRF1_CIS: Attagene CIS-FACTORIAL HepG2 Assay for human Nuclear Respiratory Factor 1 (NRF1) Orphan Gene (AID 2282987); settings: HepG2 NRF1 cis-element reporter, Attagene multiplex; actives raise or lower the signal
Sequence of Nuclear respiratory factor 1 (Homo sapiens) (Q16656 whole entry, looked up, the tested form may be a part): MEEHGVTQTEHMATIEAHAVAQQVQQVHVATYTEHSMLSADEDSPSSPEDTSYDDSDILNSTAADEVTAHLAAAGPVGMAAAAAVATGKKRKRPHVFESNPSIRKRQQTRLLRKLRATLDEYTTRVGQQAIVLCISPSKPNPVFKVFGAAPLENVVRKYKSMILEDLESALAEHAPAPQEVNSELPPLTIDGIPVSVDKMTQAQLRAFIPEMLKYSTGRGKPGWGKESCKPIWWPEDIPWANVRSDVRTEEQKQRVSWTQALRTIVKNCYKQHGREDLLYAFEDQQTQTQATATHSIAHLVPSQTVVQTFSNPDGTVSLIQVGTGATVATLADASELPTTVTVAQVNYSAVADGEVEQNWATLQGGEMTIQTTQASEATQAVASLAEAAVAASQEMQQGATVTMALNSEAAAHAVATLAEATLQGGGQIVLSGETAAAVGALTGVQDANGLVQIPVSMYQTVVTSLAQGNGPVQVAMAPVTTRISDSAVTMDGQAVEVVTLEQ
Procedure, shortened: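 Fluorescence intensity of labelled reporter cDNA fragments, resolved by capillary electrophoresis, served as readout for NRF1 cis-element activity. Transiently transfected HepG2 cells were dosed for 24 hours; activity in either direction was fitted against DMSO negative control.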

[12] = ATG_NFI_CIS: Attagene CIS-FACTORIAL HepG2 Assay for human Nuclear Factor I (NFI) (AID 2282989); settings: HepG2 cis-regulatory reporter, NFI response element transcription; actives raise or lower the signal
Procedure, shortened: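 Cells: human liver HepG2, transiently transfected with promoter-regulated reporter transcription units. Exposure 24 h. Detection: fluorescent RT-PCR products separated by capillary electrophoresis, normalised to DMSO negative control.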

[13] = molecular target: Myc proto-oncogene protein (Homo sapiens) (UniProt P01106); assay: ATG_Myc_CIS: Attagene CIS-FACTORIAL HepG2 Assay for human Myelocytomatosis (Myc) Proto-Oncogene Transcription Factor (AID 2282990); settings: HepG2, Attagene cis-reporter transcription factor activity; actives raise or lower the signal
Sequence of Myc proto-oncogene protein (Homo sapiens) (P01106 whole entry, looked up): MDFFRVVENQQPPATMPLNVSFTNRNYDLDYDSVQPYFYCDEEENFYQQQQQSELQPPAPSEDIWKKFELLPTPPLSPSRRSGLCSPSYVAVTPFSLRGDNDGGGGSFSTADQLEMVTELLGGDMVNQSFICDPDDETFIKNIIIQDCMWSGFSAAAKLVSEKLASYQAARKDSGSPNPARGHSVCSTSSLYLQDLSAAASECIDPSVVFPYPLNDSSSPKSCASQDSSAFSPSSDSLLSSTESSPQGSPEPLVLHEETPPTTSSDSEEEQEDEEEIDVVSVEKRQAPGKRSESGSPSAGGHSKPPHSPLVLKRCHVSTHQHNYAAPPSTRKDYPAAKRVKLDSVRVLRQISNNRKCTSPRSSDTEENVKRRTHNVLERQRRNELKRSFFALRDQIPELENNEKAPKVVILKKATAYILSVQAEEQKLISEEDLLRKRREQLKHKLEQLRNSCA
Procedure, shortened: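 Transiently transfected HepG2 cells bearing cis-promoter reporter units for endogenous transcription factors; 24 h exposure. Reporter mRNA measured by RT-PCR, 6-FAM primer extension, HpaI cut and capillary electrophoresis; bidirectional fit relative to DMSO.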

[14] = ATG_NRF2_ARE_CIS: Attagene CIS-FACTORIAL HepG2 Assay for human Nuclear Factor Erythroid 2 Related Factor 2 (NFR2) response to Antioxidant Response Elements (ARE) (AID 2282992); settings: HepG2 Attagene ARE/NRF2 reporter, transcription factor activity; actives raise or lower the signal;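 for AC50: reporter mRNA level measured by RT-PCR and capillary electrophoresis fluorescence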
Procedure, shortened: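 Fluorescence intensity of reporter-specific cDNA fragments, separated by capillary electrophoresis, reflects mRNA induction in transfected HepG2 cells at 24 h. Activity is fitted bidirectionally, DMSO serving as baseline.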

[15] = ATG_Oct_MLP_CIS: Attagene CIS-FACTORIAL HepG2 Assay for human Octamer-Binding Transcription Factor (Oct) (AID 2282993); settings: HepG2 Attagene cis-factorial Oct reporter, mRNA; actives raise or lower the signal
Procedure, shortened: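 HepG2, transient MRTU transfection, cis promoter elements; 24 h dosing; RT-PCR/CE fluorescence read-out of reporter mRNA; fit both directions vs DMSO.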

[16] = molecular target: Cellular tumor antigen p53 (Homo sapiens) (UniProt P04637); assay: ATG_p53_CIS: Attagene CIS-FACTORIAL HepG2 Assay for human p53 Transcription Factor (AID 2282994); settings: HepG2 p53 cis-element reporter, Attagene mRNA; actives raise or lower the signal
Sequence of Cellular tumor antigen p53 (Homo sapiens) (P04637 whole entry, looked up): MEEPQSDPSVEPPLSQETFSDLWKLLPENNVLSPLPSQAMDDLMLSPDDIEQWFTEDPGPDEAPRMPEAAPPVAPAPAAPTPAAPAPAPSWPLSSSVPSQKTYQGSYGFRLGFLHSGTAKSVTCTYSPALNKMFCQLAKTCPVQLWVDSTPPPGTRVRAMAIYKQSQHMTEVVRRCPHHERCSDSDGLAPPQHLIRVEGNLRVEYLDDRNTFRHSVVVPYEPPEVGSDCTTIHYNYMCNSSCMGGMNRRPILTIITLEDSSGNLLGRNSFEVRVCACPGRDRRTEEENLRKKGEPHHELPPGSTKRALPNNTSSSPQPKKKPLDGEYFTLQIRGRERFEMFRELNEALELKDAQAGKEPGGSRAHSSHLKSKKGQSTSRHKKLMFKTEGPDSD
Procedure, shortened: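 Transiently transfected HepG2 (multiple cis reporter transcription units); exposure 24 h; reporter RNA via RT-PCR, 6-FAM extension, 2 h HpaI digest at 37 C, CE detection; DMSO baseline.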

[17] = molecular target: Nuclear receptor subfamily 1 group I member 2 (Homo sapiens) (UniProt O75469); assay: ATG_PXR_TRANS: Attagene TRANS-FACTORIAL HepG2 Assay for human Pregnane X Receptor (PXR) (AID 2283008; active = hit-call score of the fitted dose curve at least 0.9, where 1 is the maximum)
Sequence of Nuclear receptor subfamily 1 group I member 2 (Homo sapiens) (O75469 whole entry, looked up, the tested form may be a part): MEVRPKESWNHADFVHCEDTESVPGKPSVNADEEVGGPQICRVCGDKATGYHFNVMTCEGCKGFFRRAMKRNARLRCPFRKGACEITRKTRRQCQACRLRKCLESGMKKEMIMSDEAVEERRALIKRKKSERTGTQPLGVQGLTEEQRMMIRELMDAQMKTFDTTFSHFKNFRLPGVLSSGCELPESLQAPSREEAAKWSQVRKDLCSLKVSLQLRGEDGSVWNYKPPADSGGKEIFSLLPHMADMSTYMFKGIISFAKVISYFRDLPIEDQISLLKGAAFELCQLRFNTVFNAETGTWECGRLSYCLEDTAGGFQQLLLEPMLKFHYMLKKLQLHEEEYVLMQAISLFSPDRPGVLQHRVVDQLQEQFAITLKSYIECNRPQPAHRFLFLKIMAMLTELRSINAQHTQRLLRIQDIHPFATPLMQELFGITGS
Procedure, shortened: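 Transient HepG2 transfectants carrying multiplexed reporter transcription units; PXR activity read through a Gal4 chimera. 24 h exposure. RT-PCR/CE fluorescence; upward curve fit referenced to DMSO.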

[18] = ATG_XTT_Cytotoxicity: Cytotoxicity Assessment in the Attagene TRANS-FACTORIAL HepG2 Assay (AID 2283584; active = hit-call score of the fitted dose curve at least 0.9, where 1 is the maximum)
Procedure, shortened: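 HepG2 cells transiently transfected with GAL4-UAS multiple reporter units, dosed 24 h; cytotoxicity read by XTT as loss of signal versus DMSO baseline.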

[19] = ATG_TGFb_CIS: Attagene CIS-FACTORIAL HepG2 Assay for human Transforming Growth Factor (TGF) (AID 2282967); settings: HepG2 Attagene CIS TGFb reporter, mRNA transcription; actives raise or lower the signal
Procedure, shortened: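 Bidirectional fitting relative to DMSO gave the endpoint. Underlying data: reporter mRNA from HepG2 cells carrying transiently transfected cis-regulated reporter constructs, harvested 24 h after dosing and analyzed by RT-PCR and capillary electrophoresis.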

[20] = ATG_GLI_CIS: Attagene CIS-FACTORIAL HepG2 Assay for human Zinc Finger Protein GLI1 (AID 2282945); settings: HepG2, Attagene cis-factorial reporter mRNA, GLI element; actives raise or lower the signal
Procedure, shortened: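 Transiently transfected HepG2 cells report endogenous transcription factor activity via cis-element-driven reporter units. After 24 h compound exposure, reporter mRNA was measured by RT-PCR with capillary electrophoresis; bidirectional fitting against DMSO baseline.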

Measured: AC50

O=C(CC(C(=O)OC1CCCCC1)S(=O)(=O)O)OC1CCCCC1 (stereo not drawn)
not listed: [19] | [20]
inactive: all other assays above

O=C1NC(=O)C2CC=CCC12 (stereo not drawn)
not listed: [20]
inactive: all other assays above

Cc1cc(O)cc(C)c1Cl
active: [1] 79 µM | [2] 65.4 µM | [5] 48.4 µM | [14] 22.5 µM | [15] 100 µM
not listed: [8] | [13] | [16]
inactive: all other assays above

CC(=O)CCc1ccccc1
not listed: [4]
inactive: all other assays above
